Several values for one entry are separate records, joined by “and”; a condition that tells them apart may be missing. Identical values can stand only once. Records with an inconclusive call do not appear. A number with no mark means an inactive call. Activity calls are given as the source filed them. Calls come from the whole dose curve; as a rule, active = well fitted inhibition curve with a large enough effect; inconclusive = small, poorly fitted or top-dose-only effect; inactive = flat fitted curve, though single readings scatter.
Test system: CRL-7250
Test: Cytotoxic Profiling of Annotated Libraries Using Quantitative High-Throughput Screening (AID 1296008); note: nearly all actives have a fitted effect of over 60% in size
Details: Five cell lines viability, CellTiter-Glo ATP luminescence, 48-72 h; max response: hits give low values
Summary of the method: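 Cytotoxicity was measured as CellTiter-Glo ATP luminescence, read after 10 min at room temperature. Compound treatment of the cells lasted 48 or 72 hr at 37 degrees Celsius in a qHTS format.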
% is set by controls: 0 for no effect and ±100 for the full control effect; potency is the fitted concentration of half-maximal effect.

O=C1NC(=O)C(=Cc2cccc(C(F)(F)F)c2)S1
outcome: inactive

COc1cc(NC(=O)c2ccc(-c3ccc(Cl)cc3)o2)cc(OC)c1
outcome: inactive

CCOC1OC(=O)C[C@H]1NC(=O)[C@@H]1CCCN1C(=O)[C@@H](NC(=O)c1ccc(N)c(Cl)c1)C(C)(C)C (some centres undefined)
outcome: inactive

CC[C@]1(O)C[C@@H]2CN(CCc3c([nH]c4ccccc34)[C@@](C(=O)OC)(c3cc4c(cc3OC)N(C)[C@H]3[C@@](O)(C(=O)OC)[C@H](OC(C)=O)[C@]5(CC)C=CCN6CC[C@]43[C@@H]65)C2)C1
Potency: 0.266 µM (active)

CO[C@H]1C[C@@H]2CC[C@@H](C)[C@@](O)(O2)C(=O)C(=O)N2CCCC[C@@H]2C(=O)O[C@H]([C@H](C)C[C@@H]2CC[C@H](OP(C)(C)=O)[C@H](OC)C2)CC(=O)[C@H](C)C=C(C)[C@@H](O)[C@@H](OC)C(=O)[C@H](C)C[C@H](C)C=CC=CC=C1C
max response: -18.4%

O=c1cc(-c2ccccc2)oc2cc(O)cc(O)c12
max response: -20.5%

Cc1cc(OCCCc2c(C(=O)O)n(Cc3cccnc3)c3c(-c4c(COc5ccc(N6CCN([S+](C)(=O)[O-])CC6)cc5)nn(C)c4C)cccc23)cc(C)c1Cl
max response: -16.6%

CN(C)C1CCN(C(=O)c2ccc(NC(=O)Nc3nc(N4CCOCC4)nc(N4CCOCC4)n3)cc2)CC1
Potency: 0.0006 µM (active)

O=C(OCC#CCSc1nnc(-c2cccc3ccccc23)o1)c1cc2ccccc2s1
max response: 3.01%

CC[C@H]1OC(=O)[C@H](C)C(=O)[C@H](C)[C@@H](O[C@H]2O[C@H](C)C[C@H](N(C)C)[C@@H]2O)[C@](C)(OC)C[C@@H](C)C(=O)[C@H](C)[C@H]2N(CCCCn3cnc(-c4cccnc4)c3)C(=O)O[C@]12C
max response: -7.01%

O=C1c2c(O)cc(O)cc2O[C@H](c2cc(O)c(O)c(O)c2)[C@H]1O
max response: 1.37%

C=C1C(=O)OC(CCCCCCCC)C1C(=O)O (centres undefined)
outcome: inactive

O=C(Nc1ccccc1Br)N[C@@H]1CCN(c2ccc(C(F)(F)F)cn2)C1
max response: -5.42%

O=C(CCc1ccc(O)cc1)c1c(O)cc(O)cc1O[C@@H]1O[C@H](CO)[C@H](O)[C@H](O)[C@H]1O
max response: -9.67%

CC(C)(Cc1ccc2ccccc2c1)NC[C@@H](O)COc1cccc(Cl)c1C#N
outcome: inactive

CC(C)C(C)C=CC(C)C1CCC2C3=CC=C4CC(O)CCC4(C)C3CCC21C (centres undefined)
max response: -1.32%

CN(C)Cc1cccc(N=C(c2ccccc2)c2c(O)[nH]c3cc(C(=O)N(C)C)ccc23)c1
Potency: 20.9 µM (active)

O=c1cc(-c2cccc3c2Sc2ccccc2S3)oc(N2CCOCC2)c1
outcome: inactive

CCOC(CN1C(=O)[C@](CC(=O)Nc2ccc(C)cc2)(NC(=O)Nc2ccc(C)cc2)c2ccccc21)OCC
max response: 2.73%

COc1ccc(-c2cc(=O)c3c(O)cc(O)cc3o2)cc1O
outcome: inactive

CC=CC[C@@H](C)C(=O)[C@H]1C(=O)N[C@@H](C(C)C)C(=O)N(C)CC(=O)N(C)[C@@H](CC(C)C)C(=O)N[C@@H](C(C)C)C(=O)N(C)[C@@H](CC(C)C)C(=O)N[C@@H](C)C(=O)N[C@H](C)C(=O)N(C)[C@@H](CC(C)C)C(=O)N(C)[C@@H](CC(C)C)C(=O)N(C)[C@@H](C(C)C)C(=O)N1C
max response: -6.35%

COc1ccc(-c2coc3cc(O)cc(O)c3c2=O)cc1
max response: 1.69%

CON=C(C(=O)N[C@@H]1C(=O)N2C(C(=O)OCOC(=O)C(C)(C)C)=C(C=Cc3scnc3C)CS[C@H]12)c1csc(N)n1
outcome: inactive

CC(C)(C)c1ccc(C(O)CCCN2CCC(C(O)(c3ccccc3)c3ccccc3)CC2)cc1 (centres undefined)
outcome: inactive

CC(C)(C)OC(=O)N[C@H]1CCCCCC=C[C@@H]2C[C@@]2(C(=O)NS(=O)(=O)C2CC2)NC(=O)[C@@H]2C[C@@H](OC(=O)N3Cc4cccc(F)c4C3)CN2C1=O
max response: -21.2%

C[C@H](NC(=O)c1sccc1OCc1ccc(Cl)cc1)c1ccccc1
Potency: 29.6 µM (active)

O=C1C[C@@H](c2ccc(O)cc2)Oc2cc(O)cc(O)c21
max response: -1.31%

COc1ccc(-c2coc3cc(O)ccc3c2=O)cc1
outcome: inactive

CC(C)(C)NC(=O)Nc1cccc(Nc2ncc(F)c(NC(C)(C)CO)n2)c1
max response: -1.2% and -11%

— PubChem BioAssay (NCATS)
